Compounds without any hit were thinned out: in the full panel of roughly 83,000, 20% have a hit.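 Cell lines were cultured in 96-well plates, exposed to a single compound concentration, and assessed for percent growth 48 hours later.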 Values without a mark were called inactive. Calls of active or inactive are those of the source. How the source made its calls: active means growth percent below 10; inactive means the rest.
What was measured:
Test in all cases: NCI-60 one-dose screen, 48 h (100 = growth as untreated, 0 = no growth, -100 = all killed)
Conditions in all cases: 10 µM unless noted
NCI-H23 lung = test system: NCI-H23 lung
NCI-H226 lung = test system: NCI-H226 lung
NCI-H322M lung = test system: NCI-H322M lung
HOP-62 NSCLC = test system: HOP-62 NSCLC
NCI-H460 lung = test system: NCI-H460 lung
786-0 renal = test system: 786-0 renal
MDA-MB-231 breast = test system: MDA-MB-231 breast
SF-268 CNS = test system: SF-268 CNS
SF-539 CNS = test system: SF-539 CNS
M14 melanoma = test system: M14 melanoma
PC-3 prostate = test system: PC-3 prostate
UACC-62 melanoma = test system: UACC-62 melanoma
SK-MEL-28 melanoma = test system: SK-MEL-28 melanoma
UO-31 renal = test system: UO-31 renal
OVCAR-5 ovarian = test system: OVCAR-5 ovarian
OVCAR-3 ovarian = test system: OVCAR-3 ovarian
NCI/ADR-RES ovarian = test system: NCI/ADR-RES ovarian
SW-620 colon = test system: SW-620 colon
MCF7 breast = test system: MCF7 breast
KM12 colon = test system: KM12 colon

Row | Structure (SMILES) | growth (NCI-H23 lung) | growth (NCI-H226 lung) | growth (NCI-H322M lung) | growth (HOP-62 NSCLC) | growth (NCI-H460 lung) | growth (786-0 renal) | growth (MDA-MB-231 breast) | growth (SF-268 CNS) | growth (SF-539 CNS) | growth (M14 melanoma) | growth (PC-3 prostate) | growth (UACC-62 melanoma) | growth (SK-MEL-28 melanoma) | growth (UO-31 renal) | growth (OVCAR-5 ovarian) | growth (OVCAR-3 ovarian) | growth (NCI/ADR-RES ovarian) | growth (SW-620 colon) | growth (MCF7 breast) | growth (KM12 colon)
1 | O=C(CC1(O)C(=O)Nc2ccc(F)cc21)c1ccc(C(=O)NCC2CCC3(CC2)OOC2(CCCCC2)OO3)cc1 (centres undefined) | 34.9% | 69.3% | 94.6% | -14.4% (active) | 21.7% | -78.5% (active) | 41.5% | 63.4% | 7.74% (active) | 83.9% | 44.2% | 73.4% | 78.5% | -81.7% (active) | 87.3% | -50.1% (active) | 80% | 61.1% | 60.9% | 32.5%
2 | O=C(C(=O)N1CCCC1)c1cn(CCCCCn2cc(C(=O)C(=O)N3CCCC3)c3ccccc32)c2ccccc12 | 91.1% | 89% | 93.9% | 102% | 91.3% | 105% | 77.2% | 91.4% | 94.8% | 95.9% | 65.9% | 65.3% | 106% | 61.6% | 106% | 88.4% | 84.4% | 91.9% | 86.6% | 86.3%
3 | ClCCN(CCCl)c1ccc(/C=C\c2ccnc3ccccc23)cc1 | 61.6% | 69.1% | 92.3% | 120% | 56.3% | 84.2% | 92.2% | 94.9% | 92.5% | 85.5% | 55.5% | 59.2% | 98.1% | 70.8% | 119% | 84% | 80.4% | 77.2% | 61.5% | 83.1%
4 | COc1ccc(C(=O)c2ccc([As]=O)cc2)cc1 (centres undefined) | -43.4% (active) | -59.6% (active) | -94.1% (active) | -86.1% (active) | -62.5% (active) | -99.5% (active) | -71% (active) | -83.5% (active) | -91.6% (active) | -84% (active) | -86.3% (active) | -82.1% (active) | -87.1% (active) | -95% (active) | -84.2% (active) | -40.4% (active) | -5.33% (active) | -64.4% (active) | -20.3% (active) | -93.7% (active)
5 | N#C[Se]CCCNS(=O)(=O)C1CC2C=CC1C2 (centres undefined) | -37.5% (active) | -66.5% (active) | -19.9% (active) | -71.6% (active) | -18.3% (active) | -87.4% (active) | -71.8% (active) | -55.7% (active) | -77.9% (active) | -47.9% (active) | -19.2% (active) | -54.1% (active) | -15.3% (active) | -98.7% (active) | 4.98% (active) | -63.6% (active) | -3.8% (active) | 1.26% (active) | 2.16% (active) | -5.35% (active)
6 | O=C1NC2(CCNCC2)Nc2ccccc21 | 100% | 97.7% | 109% | 96.6% | 110% | 107% | 120% | 106% | 114% | 100% | 88.5% | 96.1% | 116% | 89.4% | 115% | 108% | 109% | 102% | 107% | 105%
7 | [Cl][Hg][n]1cnc2c(Cl)c(Cl)c(Cl)cc21 | 101% | 119% | 93.4% | 109% | 98.1% | 112% | 108% | 88% | 101% | 94.5% | 88.7% | 86.5% | 107% | 86.4% | 132% | 94.5% | 104% | 114% | 78.3% | 97.8%
8 | COP(=S)(OC)Oc1ccc(SC)c(C)c1 | 97.7% | 85.6% | 108% | 95.4% | 110% | 104% | 113% | 110% | 94.4% | 101% | 85.9% | 95.5% | 115% | 80.2% | 93.2% | 104% | 100% | 106% | 113% | 105%
9 | CCC1CN1P(=O)(OCCOC)N1CC1CC (centres undefined) | 114% | 109% | 101% | 111% | 111% | 103% | 107% | 109% | 97.1% | 109% | 98.2% | 103% | 107% | 88.6% | 103% | 119% | 115% | 106% | 99.4% | 114%
10 | COc1ccc(C2SCC(=O)Nc3c2c(C)nn3-c2nc3ccc(C)cc3s2)cc1O (centres undefined) | 55.3% | 67.6% | 56.3% | 38.3% | 15.7% | 58.4% | 36% | 44.8% | 31% | – | 19.9% | 40.2% | 51.1% | 28.4% | 67.2% | 5.66% (active) | 17.3% | 28.1% | 15.4% | 16.2%
11 | CCOCC1(CCc2ccccc2)C(=O)NC(=S)NC1=O | 94% | 106% | 114% | 104% | 113% | 102% | 100% | 102% | 99.9% | 105% | 104% | 104% | 117% | 84% | 107% | 117% | 105% | 109% | 103% | 110%
12 | O=C1C=CC(=O)C2C1C1(Cl)C(Cl)=C(Cl)C2(Cl)C1(Cl)Cl (centres undefined) | 58% | 56.9% | 77.2% | 63.5% | 57.5% | 73.9% | 44.8% | 47.6% | 62.5% | 44.4% | 44.3% | 46.1% | 67.7% | 44.9% | 78.3% | 44.3% | 47.3% | 64.7% | 47% | 38.9%
13 | CCN(CC)CCOc1c(C(C)C)cccc1C(C)C | 104% | 111% | 88.3% | 96.7% | 112% | 99.6% | 109% | 107% | 116% | 99.2% | 101% | 99.5% | 92.1% | 94.4% | 90.6% | 107% | 101% | 106% | 94.2% | 99.3%
14 | c1ccc(CCN2CCCCC2Cc2ccccc2)cc1 (centres undefined) | 86.2% | 102% | 78.5% | 97.2% | 116% | 102% | 96.4% | 99.4% | 101% | 94.7% | 103% | 92.4% | 97.5% | 74.7% | 83% | 103% | 87.8% | 107% | 96.1% | 103%
15 | O=[N+]([O-])c1ccc(/C=C/C=C/c2ccc(S(=O)(=O)F)cc2)c(Cl)c1 | 96.4% | 99.8% | 94.7% | 99.9% | 107% | 97.5% | 99.3% | 96.1% | 104% | 100% | 91.8% | 94.9% | 98.6% | 79.2% | 112% | 109% | 104% | 104% | 102% | 97.1%
16 | COc1cc(C2(C#N)CCN(C)CC2)cc(OC)c1OC | 104% | 110% | 129% | 103% | 102% | 102% | 98.8% | 90.9% | 111% | 90.9% | 97.5% | 94.3% | 106% | 79.8% | 97.5% | 108% | 104% | 97.3% | 95.7% | 100%

— PubChem BioAssay (NCI)
